The record followed here is PubChem BioAssay (EPA / NIEHS).

For orientation: AC50 means the midpoint of the concentration-response curve, whichever way the signal moves.

The source made the active and inactive calls. How the source made its calls: active means hit-call score of the fitted dose curve at least 0.9, where 1 is the maximum; inactive means score below 0.9.

Read-out in experiment [1]: Human Leukocyte Antigen - DR isotype (HLADR), HLA-DRA (gene 3122)
Briefly: BSK_CASM3C_HLADR: BioMAP Diversity Plus: CASM3C Assay for Human Leukocyte Antigen - DR isotype (HLADR) Biomarker Activity (AID 2283043).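 Further: cell-surface HLA-DR protein level quantified by ELISA.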 As to conditions: primary human coronary artery smooth muscle cells; actives raise or lower the signal.

Read-out in experiment [2]: Macrophage colony-stimulating factor (MCSF), CSF1 (gene 1435)
The experiment is described as follows: BSK_CASM3C_MCSF: BioMAP Diversity Plus: CASM3C Assay for Macrophage colony-stimulating factor (MCSF) Biomarker Activity (AID 2283044).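 Further: M-CSF protein amount quantified by ELISA after 24 h exposure.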 Conditions: primary human coronary artery smooth muscle cells; actives raise or lower the signal.

Read-out in experiment [3]: Low-density lipoprotein receptor (LDLR), LDLR (gene 3949)
Briefly: BSK_CASM3C_LDLR: BioMAP Diversity Plus: CASM3C Assay for Low-density lipoprotein receptor (LDLR) Biomarker Activity (AID 2283045).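 Further: LDLR protein level on the cell surface quantified by ELISA.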 Conditions: primary human coronary artery smooth muscle cells; actives raise or lower the signal.

Read-out in experiment [4]: Monocyte Chemoattractant Protein-1 (MCP1), CCL2 (gene 6347)
The experiment is described as follows: BSK_CASM3C_MCP1: BioMAP Diversity Plus: CASM3C Assay for Monocyte Chemoattractant Protein-1 (MCP1) Biomarker Activity (AID 2283046).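 Further: MCP-1 level quantified by ELISA 24 h after dosing.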 Conditions: primary human coronary artery smooth muscle cells; actives raise or lower the signal.

Experiment [5] can be described thus: BSK_CASM3C_Proliferation: Cell Proliferation Assessment in the BioMAP Diversity Plus: CASM3C Assay (AID 2283047).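 Further: sulforhodamine B total protein stain as relative cell number at 560 nm; sub-confluent cells exposed 48 h before staining; fitted both ways against DMSO so gain or loss of cell number.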 As to conditions: primary human coronary artery smooth muscle cells.
Read-out in experiment [6]: Monokine induced gamma interferon (MIG), CXCL9 (gene 4283)
The experiment is described as follows: BSK_CASM3C_MIG: BioMAP Diversity Plus: CASM3C Assay for Monokine induced gamma interferon (MIG) Biomarker Activity (AID 2283048).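 Further: MIG protein level measured by ELISA.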 Conditions: primary human coronary artery smooth muscle cells; actives raise or lower the signal.

Read-out in experiment [7]: serum amyloid A (SAA), SAA1 (gene 6288)
Briefly: BSK_CASM3C_SAA: BioMAP Diversity Plus: CASM3C Assay for serum amyloid A (SAA) Biomarker Activity (AID 2283049).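 Further: SAA protein level quantified by ELISA.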 Conditions: primary human coronary artery smooth muscle cells; actives raise or lower the signal.

Experiment [8] can be described thus: BSK_CASM3C_SRB: Viability Assessment in the BioMAP Diversity Plus: CASM3C Assay (AID 2283050).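 Further: total protein by SRB staining as cytotoxicity measure in parallel cultures.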 As to conditions: primary human coronary artery smooth muscle cells.
Read-out in experiment [9]: Thrombomodulin, THBD (gene 7056)
Briefly: BSK_CASM3C_Thrombomodulin: BioMAP Diversity Plus: CASM3C Assay for Thrombomodulin Biomarker Activity (AID 2283051).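 Further: thrombomodulin protein level measured by ELISA 24 h after dosing.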 Conditions: primary human coronary artery smooth muscle cells; actives raise or lower the signal.

Read-out in experiment [10]: Tissue Factor, F3 (gene 2152)
The experiment is described as follows: BSK_CASM3C_TissueFactor: BioMAP Diversity Plus: CASM3C Assay for Tissue Factor Biomarker Activity (AID 2283052).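 Further: cell surface tissue factor protein level read by ELISA.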 Conditions: primary human coronary artery smooth muscle cells; actives raise or lower the signal.

Read-out in experiment [11]: Interferon-gamma inducible Protein 10 (IP10), CXCL10 (gene 3627)
Briefly: BSK_hDFCGF_IP10: BioMAP Diversity Plus: hDFCGF Assay for Interferon-gamma inducible Protein 10 (IP10) Biomarker Activity (AID 2283053). Conditions: primary human foreskin fibroblasts; actives raise or lower the signal. A digest of the protocol: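 Primary foreskin fibroblasts, human; 24 h compound exposure; IP-10 by ELISA; bidirectional fit vs DMSO.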

Read-out in experiment [12]: Urokinase-type plasminogen activator receptor (uPAR), PLAUR (gene 5329)
The experiment is described as follows: BSK_CASM3C_uPAR: BioMAP Diversity Plus: CASM3C Assay for Urokinase-type plasminogen activator receptor (uPAR) Biomarker Activity (AID 2283054).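 Further: cell-surface uPAR protein level quantified by ELISA.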 Conditions: primary human coronary artery smooth muscle cells; actives raise or lower the signal.

Read-out in experiment [13]: Vascular cell adhesion molecule 1 (VCAM1), VCAM1 (gene 7412)
The experiment is described as follows: BSK_CASM3C_VCAM1: BioMAP Diversity Plus: CASM3C Assay for Vascular cell adhesion molecule 1 (VCAM1) Biomarker Activity (AID 2283055).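 Further: VCAM-1 protein level quantified by ELISA on the cells.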 Conditions: primary human coronary artery smooth muscle cells; actives raise or lower the signal.

Read-out in experiment [14]: Collagen III, COL3A1 (gene 1281)
The experiment is described as follows: BSK_hDFCGF_CollagenIII: BioMAP Diversity Plus: hDFCGF Assay for Collagen III Biomarker Activity (AID 2283056). Conditions: primary human foreskin fibroblasts; actives raise or lower the signal. A digest of the protocol:
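Response relative to DMSO, fitted in both directions, reflects ELISA-measured collagen III in human primary skin fibroblasts 24 h after compound addition.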

Read-out in experiment [15]: Epidermal growth factor receptor (EGFR), EGFR (gene 1956)
Briefly: BSK_hDFCGF_EGFR: BioMAP Diversity Plus: hDFCGF Assay for Epidermal growth factor receptor (EGFR) Biomarker Activity (AID 2283057). Conditions: primary human foreskin fibroblasts; actives raise or lower the signal. The procedure, abridged: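 hDFCGF system, primary human foreskin fibroblasts; compound 24 h; EGFR measured by ELISA; DMSO = negative control/baseline; bidirectional fitting.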

Read-out in experiment [16]: Interleukin-8 (IL8), CXCL8 (gene 3576)
Briefly: BSK_hDFCGF_IL8: BioMAP Diversity Plus: hDFCGF Assay for Interleukin-8 (IL8) Biomarker Activity (AID 2283058). As to conditions: primary human foreskin fibroblasts; actives raise or lower the signal. A digest of the protocol: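 Fibroblast monolayers (human foreskin, hDFCGF) received test chemical for 24 h before ELISA detection of IL-8; either increases or decreases relative to DMSO count as activity.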

Experiment [17] can be described thus: BSK_hDFCGF_Proliferation: Cell Proliferation Assessment in the BioMAP Diversity Plus: hDFCGF Assay (AID 2283059).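 Further: curves fitted for both rise and fall of signal versus DMSO baseline.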 As to conditions: primary human foreskin fibroblasts. A digest of the protocol: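 Sub-confluent human foreskin fibroblast cultures receive test chemical […]. Relative cell number is quantified by sulforhodamine B staining (0.1%, after 10% TCA fixation) at 560 nm, with bidirectional fitting referenced to DMSO.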

Read-out in experiment [18]: Macrophage colony-stimulating factor (MCSF), CSF1 (gene 1435)
Briefly: BSK_hDFCGF_MCSF: BioMAP Diversity Plus: hDFCGF Assay for Macrophage colony-stimulating factor (MCSF) Biomarker Activity (AID 2283060). Conditions: primary human foreskin fibroblasts; actives raise or lower the signal. A digest of the protocol:
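fibroblasts (human foreskin, primary), 24 h post-dose; M-CSF by ELISA; bidirectional fit, DMSO = baseline.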

Experiment [19] in a line: BSK_hDFCGF_SRB: Viability Assessment in the BioMAP Diversity Plus: hDFCGF Assay (AID 2283061).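 Further: cells exposed to compound for 24 h before the read.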 As to conditions: primary human foreskin fibroblasts. The procedure, abridged: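 SRB-based viability read on primary human skin fibroblasts at 24 h: TCA fixation, 0.1% dye, 560 nm. Gain or loss of signal is fitted against the DMSO negative control.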
Read-out in experiment [20]: TIMP metallopeptidase inhibitor 1 (TIMP1), TIMP1 (gene 7076)
Briefly: BSK_hDFCGF_TIMP1: BioMAP Diversity Plus: hDFCGF Assay for TIMP metallopeptidase inhibitor 1 (TIMP1) Biomarker Activity (AID 2283062). As to conditions: primary human foreskin fibroblasts; actives raise or lower the signal. A digest of the protocol: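 Bidirectional curve fitting against DMSO baseline yielded this endpoint, based on ELISA detection of TIMP-1 in primary human foreskin fibroblasts exposed to compound for 24 h.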

Consider `C#CC1(O)CC[C@H]2[C@@H]3CCC4=CCCC[C@@H]4[C@H]3CC[C@@]21C` (stereo not given in full), for which the AC50 in [1] is 34.8 µM (active); in [2] it was 20 µM (active); in experiment [4], 32.1 µM (active); in experiment [5], 8.11 µM (active); in experiment [6], 20 µM (active); in experiment [7], 20 µM (active). For the same compound, the AC50 is 31 µM (active) in [8]; 20 µM (active) in experiment [9]; 20 µM (active) in [10]; 34.4 µM (active) in experiment [11]; 20 µM (active) in experiment [12]; 29.4 µM (active) in experiment [13]. Moreover, the AC50 in [14] is 34.4 µM (active); in experiment [15] it was 20 µM (active); in [17] it was 15.1 µM (active); in experiment [18], 30 µM (active); in [19] it was 35.2 µM (active); in experiment [20], 33 µM (active). Also, the outcome in experiment [3] and in experiment [16] was inactive.
As to `CCCCNc1ccc(NCCCC)c2c1C(=O)c1ccccc1C2=O`, the result in experiment [1], in experiment [2], in experiment [3], in experiment [4], in [5] and in experiment [6] was inactive. Further, the outcome in experiment [7], in experiment [8], in experiment [9], in [10], in experiment [11] and in experiment [12] was inactive. Further, the outcome in [13], in experiment [15], in [16], in experiment [17], in experiment [18] and in [19] was inactive. The result in experiment [20] was inactive. Moreover, the AC50 in experiment [14] is 3.46 µM (active).
For `C=CC(=O)OCC(Br)CBr` (stereo not given), the AC50 is 11.1 µM (active) in experiment [1]; 20 µM (active) in experiment [2]; 36 µM (active) in experiment [3]; 27.1 µM (active) in experiment [4]; 28.5 µM (active) in experiment [5]; 28 µM (active) in experiment [6]. The AC50 in [8] was 28.4 µM (active); in experiment [9] it was 32.8 µM (active); in experiment [10], 29.1 µM (active); in experiment [11], 5.47 µM (active); in [12], 28.9 µM (active); in experiment [13] it was 11.4 µM (active). The AC50 is 5.82 µM (active) in experiment [14]; 20 µM (active) in experiment [16]; 5.47 µM (active) in [17]; 5.95 µM (active) in [18]; 9.67 µM (active) in experiment [19]; 11.9 µM (active) in [20]. Also, the result in [7] and in experiment [15] was inactive.
Take `N#[N+]c1ccc2c(S(=O)(=O)[O-])cccc2c1O`: the result in [1], in [2], in experiment [3], in [4], in experiment [5] and in experiment [6] was inactive. The outcome in experiment [7], in [8], in experiment [9], in [10], in experiment [11] and in [12] was inactive. Also, the outcome in experiment [13], in experiment [14], in [15], in experiment [16], in experiment [17] and in [18] was inactive. Moreover, the result in experiment [19] and in experiment [20] was inactive.
Regarding `O=C(Cl)c1cc(C(=O)Cl)cc(C(=O)Cl)c1`, the AC50 in experiment [1] is 15.5 µM (active); in experiment [2] it was 14.5 µM (active); in experiment [3] it was 12.3 µM (active); in experiment [4], 32 µM (active); in [5], 7.85 µM (active); in experiment [6], 29.2 µM (active). For the same compound, the AC50 in [7] was 20 µM (active); in experiment [8], 15 µM (active); in experiment [9], 36.3 µM (active); in experiment [10], 20 µM (active); in experiment [11], 31 µM (active); in experiment [12] it was 26 µM (active). Moreover, the AC50 in [13] was 17.8 µM (active); in experiment [14], 21.4 µM (active); in experiment [17], 3.77 µM (active); in [18], 13.6 µM (active); in experiment [19], 26.4 µM (active); in experiment [20], 13.7 µM (active). Further, the outcome in experiment [15] and in experiment [16] was inactive.
